Data: PubChem BioAssay AID2796 (The Scripps Research Institute Molecular Screening Center, 2010)
About 8,000 (2.5%) of roughly 320,000 compounds were called active. Rule as the data show it: active = activation above about 47%; inactive = the rest. This excerpt belongs to a sample that is enriched for actives.

Target: Aryl hydrocarbon receptor (Homo sapiens) (UniProt P35869)
Experiment: AHR activators, primary screen, cell-based, luminescence, luciferase reporter, human (AID 2796);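 also: 0% = vehicle wells and 100% = reference agonist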
Conditions: AHR-responsive luciferase reporter cells, at 5 µM, hits give high values

Chain of Aryl hydrocarbon receptor (Homo sapiens) (P35869 whole entry, looked up): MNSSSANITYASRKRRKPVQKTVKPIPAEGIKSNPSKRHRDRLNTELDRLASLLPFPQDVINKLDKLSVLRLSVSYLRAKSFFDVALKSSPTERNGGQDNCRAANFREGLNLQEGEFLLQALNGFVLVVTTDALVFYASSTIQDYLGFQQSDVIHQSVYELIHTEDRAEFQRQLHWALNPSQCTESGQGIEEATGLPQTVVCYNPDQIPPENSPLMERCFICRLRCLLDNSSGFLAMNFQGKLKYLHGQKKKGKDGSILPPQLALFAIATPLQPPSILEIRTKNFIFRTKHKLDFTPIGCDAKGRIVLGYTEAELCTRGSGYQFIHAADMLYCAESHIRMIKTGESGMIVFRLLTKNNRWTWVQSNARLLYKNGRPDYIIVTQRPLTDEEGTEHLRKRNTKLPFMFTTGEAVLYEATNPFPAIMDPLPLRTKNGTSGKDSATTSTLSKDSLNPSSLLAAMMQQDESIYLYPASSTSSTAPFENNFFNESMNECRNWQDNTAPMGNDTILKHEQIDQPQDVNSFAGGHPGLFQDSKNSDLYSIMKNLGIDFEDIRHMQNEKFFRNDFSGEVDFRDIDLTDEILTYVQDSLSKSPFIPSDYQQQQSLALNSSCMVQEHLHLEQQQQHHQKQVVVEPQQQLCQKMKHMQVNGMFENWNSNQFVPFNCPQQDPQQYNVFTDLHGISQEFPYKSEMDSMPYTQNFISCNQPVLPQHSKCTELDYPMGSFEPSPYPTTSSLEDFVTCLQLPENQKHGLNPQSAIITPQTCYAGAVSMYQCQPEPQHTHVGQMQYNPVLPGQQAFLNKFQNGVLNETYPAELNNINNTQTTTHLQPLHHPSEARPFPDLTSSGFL

activation, inactive:
CC(C)C[C@H](CO)Nc1nc(N(C)c2cccc(Cl)c2)c2ncn(C(C)C)c2n1 14.5%
COc1cccc2sc(N(CCCN(C)C)C(=O)C(c3ccccc3)c3ccccc3)nc12 -0.96%
OC(c1ccc(Cl)cc1)C(CN1CCOCC1)c1ccccc1 (stereo not drawn) 2.39%
CCCCOc1ccc(CSC(=N)N)cc1[N+](=O)[O-] 15%
Cn1nc(C(F)(F)F)c2cc(C(=O)N3CCOCC3)sc21 -0.43%
CC(C)(C)c1ccc(SCCc2ccncc2)cc1 14.1%
COc1ccc(NC(=O)c2oc3ccc(S(=O)(=O)N4CCOCC4)cc3c2C)cc1 10.4%
Cc1ccc(N=Cc2c(O)cc(C)oc2=O)c(C)c1 -0.65%
COc1ccc2sc(-c3ccc(N(C)C)cc3)c(-c3ccc4cc[nH]c4c3)c2c1 22.1%
O=C(Nc1cccc2c1N(C(=O)c1ccco1)CCC2)c1ccco1 2.88%
O=c1[nH]c(=S)[nH]c2[nH]c(=S)[nH]c12 0%
Cc1ccc(Nc2nc(N3CCOCC3)nc(N3CCOCC3)n2)cc1Cl 12.7%
O=C(Nc1nnc(Cc2ccc(Cl)cc2)s1)c1cccnc1 3.47%
O=C(Nc1cc(C(F)(F)F)ccc1Cl)c1cc(C2CC2)on1 20.4%
Cc1ccc(CN(Cc2cccnc2)C(=S)Nc2cc(Cl)ccc2C)cc1 2.1%
CSc1ncnc2sc(C)c(C)c12 1.25%
O=C1CC2(CCCC2)C(=O)N1CN1CCN(S(=O)(=O)c2ccc(F)cc2F)CC1 1.21%
COc1ccc2oc(C(=O)OCC(=O)N(CC(C)C)c3c(N)n(Cc4ccccc4)c(=O)[nH]c3=O)c(C)c2c1 -3.35%
O=C(Nc1ccc(NC(=O)c2ccc3c(c2)OCO3)cc1)c1cccc(Cl)c1 -2.05%
CCOC(=O)C1CCN(Cc2nnc(-c3cccc(Br)c3)o2)CC1 1.14%
COc1ccccc1/C=C/C(=O)NC(=S)N1CCOCC1 43%
Cc1cc(NC(=O)COC(=O)COc2ccc(Cl)cc2C)c([N+](=O)[O-])cc1C 4.86%
CCN(CC)S(=O)(=O)c1ccc(Cl)c(C(=O)NC(C)C(c2cccs2)N2CCCC2)c1 (stereo not drawn) 1.85%
C=CCN(C(=O)c1cc(C)cc(C)c1)C1(C(=O)Nc2ccccc2)CCN(C(C)C)CC1 5.4%
O=C(CCNC(=O)c1ccccc1Cl)NN=Cc1ccco1 -0.2%
Cc1ccc(CN(CC(=O)NC2CCCCC2)C(=O)c2csnn2)cc1 -0.48%
O=C(c1ccc(Cl)c([N+](=O)[O-])c1)N1CCN(c2ccccc2)CC1 2.09%
COc1ccccc1NC(=O)c1cc(Cl)nnc1Cl 17.1%
O=C(CC1NCCNC1=O)Nc1ccc(Oc2ccccc2)cc1 (stereo not drawn) 5.88%
CSCCC(Nc1ccc(S(=O)(=O)N2CCOCC2)cc1[N+](=O)[O-])C(=O)OCC(=O)N(C(C)C)C(C)C (stereo not drawn) -0.88%
O=C(CCCOc1ccccc1)NCc1ccco1 1.62%
COc1ccccc1NC(=O)c1ccc(C)s1 26.2%
COC(=O)C1=C(C)N(C(C)c2ccccc2)C(=O)/C1=C\c1ccco1 (stereo not drawn) 1.2%
CCCCSc1nnc(-c2ccc(C)cc2)o1 -1.09%
C[C@H](CO)N1C[C@H](C)[C@@H](CN(C)S(=O)(=O)c2ccc(F)cc2)Oc2c(NC(=O)Nc3ccccc3)cccc2C1=O 0.64%
Cc1cccc(-c2nc3ccccc3c(=O)n2NC(=O)Cc2ccc(Cl)cc2)c1 -0.38%
CCOc1ccc(C2c3[nH]c4ccccc4c3CCN2Cc2cccn2-c2ncccn2)cc1 (stereo not drawn) 26.3%
CCOC(=O)N1CCC(Nc2c(NCCCN3CCN(CC)CC3)c(=O)c2=O)CC1 0.42%
Cc1cccc(NC(=O)c2ccc(S(=O)(=O)N(C)c3ccccc3)cc2)n1 13.7%
COc1cccc(CNc2ncc(-c3ccccc3)n2C)c1 8.66%
C=CC[C@@H](Cc1ccc(F)cc1)C(=O)OC[C@H]1CCCN1C(=O)[C@H](CC=C)CC(=O)N(CCO)Cc1ccccc1 -1.59%
COc1ccc(Br)cc1C(=O)NC(=S)Nc1cc(-c2nc3ccccc3[nH]2)ccc1C 36.6%
O=S(=O)(NCCSc1ccccn1)c1ccc(Cl)cc1 0.03%
COc1ccc(NC(=O)CN(C)CC(=O)Nc2cccc(C(F)(F)F)c2)cc1 0.79%
CCN(CC)S(=O)(=O)c1cccc(-c2n[nH]c(=S)n2/N=C/c2ccc(C(=O)OC)cc2)c1 5.2%
O=C(CCCN1CCc2[nH]c3ccc(F)cc3c2C1)c1ccc(F)cc1 2.64%
O=C(NNC(=O)c1cc2c(s1)CCCC2)c1ccccc1 4.72%
Cc1ccc(S(=O)(=O)N(C)c2ccc(OCC(=O)OCC(=O)N(CC#N)c3ccccc3)cc2)cc1 -1.55%
COC(=O)c1c(C)oc2ccc(N(C(=O)Oc3ccccc3)S(=O)(=O)c3ccccc3)cc12 -0.17%
CCN(CC(=O)Nc1ccc(OC)cc1)C(=O)CSCc1ccc(C)cc1 0.1%
CN(Cc1ccccc1)C(=O)COC(=O)/C=C/c1ccc2c(c1)OCO2 2.59%
COc1ccccc1C(=O)N(Cc1ccc(C)o1)C1CCS(=O)(=O)C1 (stereo not drawn) -1.67%
CCC(=O)N(Cc1cc2ccccc2[nH]c1=O)c1ccc(OC)cc1 3.79%
CC(=O)Nc1ccc(S(=O)(=O)NC(C)C(=O)OCCOc2ccc(F)cc2)cc1 (stereo not drawn) -0.37%
COc1ccccc1C(=O)COC(=O)COc1ccc(C#N)cc1 -0.13%
Cc1cccc(NC(=O)c2cccnc2Cl)n1 -1.7%
COCCN(Cc1cc2cc3c(cc2nc1Cl)OCO3)C(=O)c1cccc(C)c1 11.9%
Cc1cc(C)n(CC(O)COc2ccc(C(C)(C)C)cc2)n1 (stereo not drawn) 1.06%
Cc1cc(C(=O)COc2ccccc2[N+](=O)[O-])c(C)n1-c1cccc(S(=O)(=O)N2CCOCC2)c1 10.1%
O=C(CCc1ccc(S(=O)(=O)N2CCOCC2)cc1)OCC(=O)c1ccc(Br)cc1 2.27%
C(=N/Nc1cc(N2CCOCC2)nc(N2CCOCC2)n1)/c1ccccc1 -0.44%
O=C(COc1ccccc1)Nc1ccc(C(=O)N2CCCC2)cc1 -2.51%
CCN(CC)CCN(C(=O)c1ccc(N2C(=O)CCC2=O)cc1)c1nc2cc3c(cc2s1)OCO3 6.01%
CC(C)CC(=O)c1c[nH]c(C(=O)NCc2ccccc2)c1 5.43%
O=C(NNC(=S)NC(=O)c1cn(-c2ccccc2)nc1-c1ccccc1)c1ccncc1 12.3%
COc1ccc(Nc2oc(-c3ccccc3Cl)nc2C#N)cc1 -7.03%
COC(=O)[C@]1(Cc2ccccc2)N[C@H](CN(C)S(=O)(=O)c2ccc(OC(F)(F)F)cc2)[C@@H]2C(=O)N(C)C(=O)[C@@H]21 -1.46%
CC1Cc2ccccc2N1C(=O)CSc1nnc(-c2ccc(S(=O)(=O)N3CCCC3)cc2)n1C (stereo not drawn) 1.18%
N#C/C(=C1/CCCN1)c1ccccn1 0.38%
Cc1ccc(Sc2cc(N3CCOCC3)nc(-c3ccccc3)n2)cc1 3.2%
O=C(OCC(=O)N1CCN(C(=O)c2ccco2)CC1)c1cccc(O)c1 4.27%
COc1cccc(OC)c1C(=O)Nc1nnc(C(C)C)s1 15.7%
Cc1cccc(N=Nc2c(C)[nH]n(-c3ccccc3)c2=O)c1 40%
CC1CN(CC(=O)NC(C)c2ccccc2)CC(C)O1 (stereo not drawn) -1.1%
O=C(Nc1cccnc1)c1ccc(Cl)c([N+](=O)[O-])c1 -0.85%
Cc1ccc2nc(-c3ccncc3)cc(C(=O)Nc3ccc4c(c3)OCCO4)c2c1 5.93%

activation, active:
c1ccc2[nH]c(-c3nc4ccccc4[nH]3)nc2c1 71.2%
O=C(Cc1cccs1)Nc1cccc(-c2nc3ccccc3[nH]2)c1 75.8%
O=C(CCCCCn1c(=O)[nH]c2ccccc2c1=O)NCCc1c[nH]c2ccccc12 54.7%
COc1ccc(Nc2ncnc3ccc(Br)cc23)c(OC)c1 52.9%
Oc1cccc2ccc(/C=C/c3ccc(Br)s3)nc12 52.2%
COc1cccc(-c2cc(C(=O)N/N=C/c3ccc(OC)c(COC(C)=O)c3)c3ccccc3n2)c1 54.1%
Cc1cccc(NC(=O)c2ccc3ccccc3n2)n1 82.1%
COc1ccc(CCNC(=O)CCc2cn(C)c3ccccc23)c(OC)c1 48.4%
CCCn1c(=N)n(CC(=O)c2ccc(Cl)c(Cl)c2)c2ccccc21 66.2%
O=C(Nc1ccc(F)cc1)c1cc2c(s1)CCCC2 55.3%
Cn1cc(Cl)c(C(=O)NNC(=S)Nc2cccc(Cl)c2)n1 125%
COc1ccc(C2Nc3ccccc3C(=O)N2c2ccc(Cl)cc2)cc1Cn1cc([N+](=O)[O-])cn1 (stereo not drawn) 57.9%
CC(C)CNC(=O)C(=O)Nc1ccc(N(C)C)cc1 48%
CCCc1c(C(=O)Nc2ccc(F)cc2)cnn1-c1ccccc1 69.9%
c1cnc(N2CCN(c3ccc4ccccc4n3)CC2)nc1 120%
O=C(CN1CCN(c2ccc(Cl)cc2)CC1)c1ccccc1 73.2%
C=CCNC(=S)N1CCc2[nH]c3ccccc3c2C1 73.6%
